The entries come from a sample that favours hits as a whole.
LmPK inhibitor – qHTS Assay for Inhibitors of Leishmania Mexicana Pyruvate Kinase (LmPK). purified LmPK, Kinase-Glo ATP luminescence, 1 h. Potency, µM (highest dose often 57.5 µM), usual class: inhibitors. 290,000 compounds, 0.37% hits
Target sequence (Q27686 whole entry, looked up): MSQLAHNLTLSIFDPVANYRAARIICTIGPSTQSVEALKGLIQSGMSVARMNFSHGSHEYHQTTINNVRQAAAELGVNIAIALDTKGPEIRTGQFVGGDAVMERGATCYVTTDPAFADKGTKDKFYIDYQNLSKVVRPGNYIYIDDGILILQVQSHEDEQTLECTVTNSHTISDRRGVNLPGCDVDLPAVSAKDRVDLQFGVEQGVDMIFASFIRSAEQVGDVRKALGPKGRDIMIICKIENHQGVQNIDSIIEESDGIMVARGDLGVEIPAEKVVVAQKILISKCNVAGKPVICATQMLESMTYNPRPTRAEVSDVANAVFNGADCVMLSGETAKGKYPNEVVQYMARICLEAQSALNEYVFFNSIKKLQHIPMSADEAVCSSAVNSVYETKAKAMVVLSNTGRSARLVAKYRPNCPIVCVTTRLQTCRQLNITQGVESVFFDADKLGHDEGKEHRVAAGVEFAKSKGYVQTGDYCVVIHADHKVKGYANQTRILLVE
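0.1 nM LmPK, 0.5 mM PEP, 0.1 mM ADP; 50 mM imidazole pH 7.2, 7 mM MgCl2, 50 mM KCl; 1 h RT. Kinase-Glo luminescence readout, normalized to no-enzyme (full inhibition) and uninhibited wells.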
Sm TGR inh – qHTS Assay for the Inhibitors of Schistosoma Mansoni Peroxiredoxins; 360,000 compounds, 3% hits; purified TGR, DTNB reduction, TNB absorbance 405 nm; Schistosoma mansoni thioredoxin glutathione reductase (TGR), Q962Y6; Potency, µM (top dose mostly 114 µM), hits mostly inhibitors; AID 485364, 2010; further: nearly all actives have a fitted effect of over 60% in size
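First, TGR (20 nM dispensed) and NADPH were mixed with compound. Second, a 15 min room-temperature incubation followed. Third, further NADPH and then DTNB were added to start the reaction. Finally, TNB absorbance was monitored kinetically.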
Giardia FBPA inh – qHTS Assay for Inhibitors of Fructose-1,6-bisphosphate Aldolase from Giardia Lamblia; AID 2451, 2010; 290,000 compounds, 0.71% hits; Potency, µM (doses to about 59.6 µM), usual class: inhibitors; purified Giardia FBPA; A8B2U2; further: nearly all actives have a fitted effect of over 55% in size
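40 nM FBPA preincubated 10 min at RT with compound (up to 57.5 uM final), then substrate plus GAPDH/TPI/NAD/arsenate coupling and diaphorase/resazurin added. Fluorescence read after 20 min at RT, 525/598 nm.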
Cycloheximide cs – Cycloheximide Counterscreen for Small Molecule Inhibitors of Shiga Toxin | cell reporter, cycloheximide protein synthesis inhibition counterscreen | 300,000 compounds, 12% hits | max response, %; in the data active means max response mostly above about 13%, no sharp cut-off; inactive means mostly below about 14%; further: read at 38.3 µM for the half of the compounds with a filed dose
TbPYK inhibitor – qHTS of Trypanosoma Brucei Inhibitors; TbPYK enzyme, Kinase-Glo Plus ATP luminescence, 45 min; 410,000 compounds, 0.12% hits; Potency, µM (series often up to 76.8 µM), actives largely listed as inhibitors; pyruvate kinase (Trypanosoma brucei), Q57TT1; further: nearly all actives have a fitted effect of over 50% in size
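ADP (130 uM final) triggers the TbPYK reaction after compound addition; incubation is 45 min at room temperature. Kinase-Glo Plus is then added and luminescence imaged. Normalized data are fitted to concentration-effect curves.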
Shiga toxin inh – A qHTS for Small Molecule Inhibitors of Shiga Toxin; Vero cells, Shiga toxin protein synthesis inhibition reporter; inhibition, % at 38.7 µM; 290,000 compounds, 9.2% hits; in the data active means inhibition mostly above about 28%, no sharp cut-off; inactive means mostly below about 43%
Numbers stand for hits; ! = a repeat was not active. Unless noted, the call rests on the fitted dose curve; in most records, active means well fitted curve in the direction sought with a large enough effect; inconclusive means small, poorly fitted or top-dose-only effect, or another doubt; inactive means no such curve, though single readings can be large; an effect the other way counts as inactive or inconclusive.

How did COc1ccc(CNc2nc(-c3ccccc3)nn2C(=O)c2cccs2)cc1 do in these assays?
LmPK inhibitor: inactive; Sm TGR inh: inactive; Giardia FBPA inh: inactive; Cycloheximide cs: inactive; TbPYK inhibitor: inactive; Shiga toxin inh: inactive

What do the screens show for `Fc1ccc(Cn2nnnc2C(c2cccs2)N2CCN(C3CCCCC3)CC2)cc1` (centres undefined)?
LmPK inhibitor: inactive; Sm TGR inh: inactive; Giardia FBPA inh: inactive; Cycloheximide cs: 13.9; TbPYK inhibitor: inactive; Shiga toxin inh: 54.7

What do the screens show for `COc1cc(C)ccc1OCCCOc1c(Cl)cccc1Cl`?
LmPK inhibitor: inactive; Sm TGR inh: inactive; Giardia FBPA inh: inactive; Cycloheximide cs: 18; TbPYK inhibitor: inactive; Shiga toxin inh: inactive

What do the screens show for `COc1ccc2oc(C(=O)OCC(=O)N3CCC(C)CC3)c(C)c2c1`?
LmPK inhibitor: inactive; Sm TGR inh: inactive; Giardia FBPA inh: inactive; Cycloheximide cs: inactive; TbPYK inhibitor: inactive; Shiga toxin inh: inactive

What do the screens show for `C/C=C/C=N/Nc1nc(-c2ccc([N+](=O)[O-])cc2)cs1`?
LmPK inhibitor: inactive; Sm TGR inh: inactive; Giardia FBPA inh: inactive; Cycloheximide cs: inactive; TbPYK inhibitor: inactive; Shiga toxin inh: 90.2

What do the screens show for `COc1ccc(CCN2CCCC(CN(C)Cc3cc(Cl)c(O)c(OC)c3)C2)cc1` (centres undefined)?
LmPK inhibitor: inactive; Sm TGR inh: 50µM; Giardia FBPA inh: inconclusive; Cycloheximide cs: inactive; TbPYK inhibitor: inactive; Shiga toxin inh: inactive

How did S=c1[nH]nc(-c2cnccn2)n1-c1ccccc1 do in these assays?
LmPK inhibitor: inactive; Sm TGR inh: inactive; Giardia FBPA inh: inactive; Cycloheximide cs: inactive; TbPYK inhibitor: inconclusive; Shiga toxin inh: inactive

What do the screens show for `CCc1ccc(C2c3c(oc4ccc(F)cc4c3=O)C(=O)N2CCc2ccc(OC)cc2)cc1` (centres undefined)?
Sm TGR inh: inactive; TbPYK inhibitor: inactive

Results for CCOCCCNC(=O)c1ccc2c(c1)ncn2C1CCCC1 ?
LmPK inhibitor: inactive; Sm TGR inh: inactive; Giardia FBPA inh: inactive; Cycloheximide cs: 24; TbPYK inhibitor: inactive; Shiga toxin inh: 29

Results for COc1cc(NC(=O)Cn2nc3c(cc2=O)CC(C)CC3)cc(OC)c1OC (centres undefined) ?
Sm TGR inh: inactive; TbPYK inhibitor: inactive

Results for CC1CCN(C(=O)c2ccc(S(=O)(=O)Cc3cccc(F)c3)c([N+](=O)[O-])c2)CC1 ?
LmPK inhibitor: inactive; Sm TGR inh: 3.55µM; Giardia FBPA inh: inactive; Cycloheximide cs: inactive; TbPYK inhibitor: inactive; Shiga toxin inh: inactive

Results for O=C(CSc1nncc2ccccc12)Nc1cccc(C(=O)O)c1 ?
LmPK inhibitor: inactive; Sm TGR inh: inactive; Giardia FBPA inh: inconclusive; Cycloheximide cs: 40; TbPYK inhibitor: inactive; Shiga toxin inh: 99

What do the screens show for `COc1ccc2nc(NS(=O)(=O)c3ccc(NC(C)=O)cc3)sc2c1`?
LmPK inhibitor: inactive; Sm TGR inh: inactive; Giardia FBPA inh: inactive; Cycloheximide cs: inactive; TbPYK inhibitor: inactive; Shiga toxin inh: inactive

What do the screens show for `CCC(=O)n1nc(-c2ccccc2)nc1NCc1ccccc1`?
LmPK inhibitor: inactive; Sm TGR inh: inactive; Giardia FBPA inh: inactive; Cycloheximide cs: 23.2; TbPYK inhibitor: inactive; Shiga toxin inh: 70.7

Results for COc1ccccc1/C=C/C(=O)Nc1ccc(N2CCOCC2)cc1 ?
LmPK inhibitor: inactive; Sm TGR inh: inactive; Giardia FBPA inh: inactive; Cycloheximide cs: inactive; TbPYK inhibitor: inactive; Shiga toxin inh: inactive

What do the screens show for `COc1ccc(CNC(=O)c2ccc(CNc3c(NC4CCCCC4)c(=O)c3=O)cc2)cc1`?
LmPK inhibitor: inactive; Sm TGR inh: inactive; Giardia FBPA inh: inactive; Cycloheximide cs: 45.6; TbPYK inhibitor: inactive; Shiga toxin inh: inactive

Results for CCc1ccc(NC(=O)CSc2ccccn2)cc1 ?
LmPK inhibitor: inactive; Sm TGR inh: inactive; Giardia FBPA inh: inactive; Cycloheximide cs: 40.3; TbPYK inhibitor: inactive; Shiga toxin inh: inactive

What do the screens show for `CC(c1ccccc1F)n1cc(C(=O)NCCCc2nc3ccccc3[nH]2)nn1` (centres undefined)?
LmPK inhibitor: inactive; Giardia FBPA inh: inactive; Cycloheximide cs: inactive; TbPYK inhibitor: inactive; Shiga toxin inh: inactive

Results for O=C(O)COc1ccccc1C1C2C(=O)N(c3ccccc3)C(=O)C2ON1c1ccccc1 (centres undefined) ?
LmPK inhibitor: inactive; Sm TGR inh: 22.4µM; Giardia FBPA inh: inactive; Cycloheximide cs: inactive; TbPYK inhibitor: inactive; Shiga toxin inh: inactive

What do the screens show for `Cc1cc(=O)n(CCO)c(O)c1C#N`?
LmPK inhibitor: inactive; Sm TGR inh: inactive; Giardia FBPA inh: inconclusive; Cycloheximide cs: inactive; TbPYK inhibitor: inactive; Shiga toxin inh: inactive

What do the screens show for `CC1=C(Nc2ccc(C(=O)O)cc2)C(=O)c2ccccc2C1=O`?
LmPK inhibitor: inactive; Sm TGR inh: 22.4µM; Giardia FBPA inh: inconclusive; Cycloheximide cs: inactive; TbPYK inhibitor: inactive; Shiga toxin inh: inactive

What do the screens show for `Cc1occc1-c1nnc(SCC(=O)N2CCOCC2)o1`?
LmPK inhibitor: inactive; Sm TGR inh: inactive; Giardia FBPA inh: inactive; Cycloheximide cs: inactive; TbPYK inhibitor: inactive; Shiga toxin inh: inactive

How did COc1ccc(CCNC(=O)CCCc2ccccc2)cc1 do in these assays?
LmPK inhibitor: inactive; Sm TGR inh: inactive; Giardia FBPA inh: inactive; Cycloheximide cs: inactive; TbPYK inhibitor: inactive

Results for CC(C)c1nc(-c2ccc([N+](=O)[O-])cc2)cs1 ?
LmPK inhibitor: inactive; Sm TGR inh: inactive; Giardia FBPA inh: inactive; Cycloheximide cs: 38.9; TbPYK inhibitor: inactive; Shiga toxin inh: 56.1

What do the screens show for `CCOC(=O)c1cnc(SC2CC(=O)N(c3cccc(OC)c3)C2=O)nc1N` (centres undefined)?
LmPK inhibitor: inactive; Sm TGR inh: inconclusive; Giardia FBPA inh: inactive; Cycloheximide cs: inactive; TbPYK inhibitor: inactive; Shiga toxin inh: inactive

What do the screens show for `COC(=O)c1sccc1N/N=C/c1cccc(OC)c1O`?
LmPK inhibitor: inactive; Sm TGR inh: inactive; Giardia FBPA inh: inactive; Cycloheximide cs: 19; TbPYK inhibitor: inactive; Shiga toxin inh: inactive

How did Cn1c(=O)c2c(nc(N3CCOCC3)n2Cc2ccc(Br)cc2)n(C)c1=O do in these assays?
Sm TGR inh: inactive; TbPYK inhibitor: inactive

What do the screens show for `COCCNC(=O)C1CCCN(C(=O)c2cc(-c3ccccc3)cs2)CC1` (centres undefined)?
TbPYK inhibitor: inactive

How did Cc1ccc2cccc(OCCCOc3ccccc3F)c2n1 do in these assays?
LmPK inhibitor: inactive; Sm TGR inh: inactive; Giardia FBPA inh: inactive; Cycloheximide cs: 25; TbPYK inhibitor: inactive

How did CCOc1ccc2nc(SCCNS(=O)(=O)c3ccccc3)sc2c1 do in these assays?
LmPK inhibitor: inactive; Sm TGR inh: inactive; Giardia FBPA inh: inactive; Cycloheximide cs: inactive; TbPYK inhibitor: inactive; Shiga toxin inh: inactive

How did CC(C)(C)CN1CCNC(=O)C1CC(=O)N1CCOc2ccccc2C1 (centres undefined) do in these assays?
LmPK inhibitor: inactive; Sm TGR inh: 39.8µM; Giardia FBPA inh: inconclusive; Cycloheximide cs: inactive; TbPYK inhibitor: inactive; Shiga toxin inh: inactive

How did CC(C)N1CCN(Cc2nc(-c3ccccc3)cs2)CC1CCO (centres undefined) do in these assays?
LmPK inhibitor: inactive; Sm TGR inh: inactive; Giardia FBPA inh: inactive; Cycloheximide cs: 20; TbPYK inhibitor: inactive; Shiga toxin inh: inactive
